Results reported in PubChem BioAssay (NCATS).
Records with an inconclusive call do not appear. Where a call stands in place of a potency, no number is given. Calls of active or inactive are those of the source. Calls come from the whole dose curve; as a rule, active = well fitted curve in the direction sought with a large enough effect; inconclusive = small, poorly fitted or top-dose-only effect, or another doubt; inactive = no such curve, though single readings can be large; an effect the other way counts as inactive or inconclusive.

Key:
[1] = qHTS of pediatric cancer cell lines to identify multiple opportunities for drug repurposing: Primary screen for TC32 cells (AID 1347089); note: nearly all actives have a fitted effect of over 60% in size
Method in brief: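 Measured quantity: luminescence from CellTiter-Glo, reflecting metabolically active TC32 cells following 48 h of compound. Curves came straight from multi-point titrations, with 8 or 11 points in primary and 11 in confirmatory screening.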

[2] = qHTS of pediatric cancer cell lines to identify multiple opportunities for drug repurposing: Primary screen for SJ-GBM2 cells (AID 1347091); note: potency is the fitted concentration of half-maximal effect
Method in brief: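 Eight- or eleven-point concentration series, 48 h treatment at 37 degrees C in growth media; readout CellTiter-Glo luminescence. Potency and efficacy were taken from the concentration-response curves.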

[3] = qHTS of pediatric cancer cell lines to identify multiple opportunities for drug repurposing: Primary screen for SK-N-MC cells (AID 1347093); note: potency is the fitted concentration of half-maximal effect
Method in brief: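 Metabolically active cells were quantified by ATP-dependent luminescence (CellTiter-Glo, 15 min at room temperature) following 48 h treatment. Cells had been plated at 500-1,000 per well and settled for 5 h beforehand.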

[4] = qHTS of pediatric cancer cell lines to identify multiple opportunities for drug repurposing: Primary screen for BT-37 cells (AID 1347094); note: potency is the fitted concentration of half-maximal effect
Method in brief: (§1)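 Viability was measured as metabolically active cells after 48 hours of treatment, read by CellTiter-Glo luminescence. Compounds were tested at multiple final concentrations, giving concentration-response curves.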

[5] = qHTS of pediatric cancer cell lines to identify multiple opportunities for drug repurposing: Primary screen for NB-EBc1 cells (AID 1347095); note: potency is the fitted concentration of half-maximal effect
Method in brief: as §1

[6] = qHTS of pediatric cancer cell lines to identify multiple opportunities for drug repurposing: Primary screen for Saos-2 cells (AID 1347097); note: nearly all actives have a fitted effect of over 40% in size; note: potency is the fitted concentration of half-maximal effect
Method in brief: as §1

[7] = qHTS of pediatric cancer cell lines to identify multiple opportunities for drug repurposing: Primary screen for LAN-5 cells (AID 1347100); note: potency is the fitted concentration of half-maximal effect
Method in brief: (§2)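 Cells (500-1,000/well) in growth media were settled 5 h at 37 degrees C, then given compounds for 48 h. Viability was read as CellTiter-Glo luminescence. Primary runs used MIPE at 11 points (0.78 nM-46 µM) and NPC at 8 points (0.59 nM-46 µM); follow-ups used 11 points.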

[8] = qHTS of pediatric cancer cell lines to identify multiple opportunities for drug repurposing: Primary screen for BT-12 cells (AID 1347101); note: nearly all actives have a fitted effect of over 25% in size; note: potency is the fitted concentration of half-maximal effect
Method in brief: (§3)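 Cells (500-1,000/well) rested 5 h, then received compounds for 48 h; metabolically active cells were measured by CellTiter-Glo luminescence. Final concentrations spanned up to 46 µM (MIPE, 11-point) or 0.59 nM-46 µM (NPC, 8-point) in primary screens, 11-point in follow-ups.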

[9] = qHTS of pediatric cancer cell lines to identify multiple opportunities for drug repurposing: Primary screen for Rh18 cells (AID 1347102); note: nearly all actives have a fitted effect of over 65% in size; note: potency is the fitted concentration of half-maximal effect
Method in brief: as §2

[10] = qHTS of pediatric cancer cell lines to identify multiple opportunities for drug repurposing: Primary screen for RD cells (AID 1347104); note: nearly all actives have a fitted effect of over 55% in size; note: potency is the fitted concentration of half-maximal effect
Method in brief: as §1

[11] = qHTS of pediatric cancer cell lines to identify multiple opportunities for drug repurposing: Primary screen for control Hh wild type fibroblast cells (AID 1347106); note: nearly all actives have a fitted effect of over 55% in size; note: potency is the fitted concentration of half-maximal effect
Method in brief: as §2

[12] = qHTS of pediatric cancer cell lines to identify multiple opportunities for drug repurposing: Primary screen for U-2 OS cells (AID 1347096); note: nearly all actives have a fitted effect of over 50% in size
Method in brief: as §2

[13] = qHTS of pediatric cancer cell lines to identify multiple opportunities for drug repurposing: Primary screen for SK-N-SH cells (AID 1347098); note: nearly all actives have a fitted effect of over 65% in size; note: potency is the fitted concentration of half-maximal effect
Method in brief: as §3

[14] = qHTS of pediatric cancer cell lines to identify multiple opportunities for drug repurposing: Primary screen for NB1643 cells (AID 1347099); note: potency is the fitted concentration of half-maximal effect; nearly all actives have a fitted effect of over 50% in size
Method in brief: as §1

[15] = qHTS of pediatric cancer cell lines to identify multiple opportunities for drug repurposing: Primary screen for OHS-50 cells (AID 1347103); note: nearly all actives have a fitted effect of over 40% in size; note: potency is the fitted concentration of half-maximal effect
Method in brief: as §3

[16] = qHTS of pediatric cancer cell lines to identify multiple opportunities for drug repurposing: Primary screen for MG 63 (6-TG R) cells (AID 1347105); note: nearly all actives have a fitted effect of over 50% in size; note: potency is the fitted concentration of half-maximal effect
Method in brief: as §1

[17] = qHTS of pediatric cancer cell lines to identify multiple opportunities for drug repurposing: Primary screen for A673 cells (AID 1347092); note: nearly all actives have a fitted effect of over 45% in size; note: potency is the fitted concentration of half-maximal effect
Method in brief: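 Cells are plated, rested 5 h, dosed by pintool, incubated 48 h, then lysed with CellTiter-Glo and read by luminescence. DMSO is the neutral control; bortezomib at 2.3 uM final is the positive control.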

[18] = qHTS of pediatric cancer cell lines to identify multiple opportunities for drug repurposing: Primary screen for Rh30 cells (AID 1347107); note: series mostly up to about 46 µM; nearly all actives have a fitted effect of over 75% in size
Method in brief: as §2

SMILES | Potency [1] | Potency [2] | Potency [3] | Potency [4] | Potency [5] | Potency [6] | Potency [7] | Potency [8] | Potency [9] | Potency [10] | Potency [11] | Potency [12] | Potency [13] | Potency [14] | Potency [15] | Potency [16] | Potency [17] | Potency [18]
C[C@@H]1CCN(C(=O)CC#N)C[C@H]1N(C)c1ncnc2[nH]ccc12 | inactive | inactive | inactive | inactive | inactive | inactive | inactive | inactive | inactive | inactive | inactive | – | – | – | – | – | – | –
O=C1NC(=O)C(=Cc2ccc3nccnc3c2)S1 | inactive | 8.12 µM (active) | 2.29 µM (active) | – | 4.57 µM (active) | 8.12 µM (active) | – | – | – | – | inactive | inactive | inactive | 7.24 µM (active) | 4.21 µM (active) | 5.12 µM (active) | – | –
CCC(=O)NC[C@H](Cc1ccc(OCCc2nc(-c3ccccc3)oc2C)cc1)NC(C)=CC(=O)c1ccc(C(F)(F)F)cc1 | inactive | 3.32 µM (active) | – | 3.06 µM (active) | 0.743 µM (active) | 16.6 µM (active) | 3.32 µM (active) | – | inactive | – | inactive | – | – | 13.2 µM (active) | 12.2 µM (active) | – | 1.87 µM (active) | –
COc1ccc(-c2oc3c(CC=C(C)C)c(OC4O[C@H](CO)[C@@H](O)[C@H](O)[C@@H]4O)cc(O)c3c(=O)c2OC2O[C@@H](C)[C@H](O)[C@@H](O)[C@@H]2O)cc1 (stereo partly drawn) | inactive | 18.7 µM (active) | – | – | 23.5 µM (active) | 26.4 µM (active) | 23.5 µM (active) | – | – | – | inactive | – | – | 20.9 µM (active) | 21.7 µM (active) | – | – | –
O=C(CCc1ccc(O)cc1)c1c(O)cc(O)cc1O[C@@H]1O[C@H](CO)[C@H](O)[C@H](O)[C@H]1O | inactive | inactive | – | inactive | inactive | inactive | inactive | inactive | inactive | inactive | inactive | inactive | inactive | 26.4 µM (active) | inactive | inactive | inactive | inactive
O=C(NCc1ccccc1)c1csc(Nc2ccncn2)n1 | inactive | – | 20.9 µM (active) | 17.2 µM (active) | 14.8 µM (active) | 11.8 µM (active) | 13.2 µM (active) | 19.3 µM (active) | 23.5 µM (active) | 29.6 µM (active) | – | – | – | 13.2 µM (active) | – | 23.5 µM (active) | 23.5 µM (active) | –
c1cc(-c2sc(-c3ccncc3)c(-c3ccncc3)c2-c2ccncc2)ccn1 | inactive | inactive | – | inactive | inactive | – | inactive | inactive | inactive | – | inactive | inactive | – | – | inactive | inactive | – | –
O=c1c(O)c(-c2ccc(O)cc2)oc2cc(O)cc(O)c12 | inactive | 14.8 µM (active) | – | – | 9.35 µM (active) | inactive | 6.62 µM (active) | – | – | – | inactive | inactive | – | – | – | inactive | – | –
Nc1ncnc2c1nc(Cl)n2[C@@H]1O[C@H](CO)[C@@H](O)[C@@H]1O | inactive | 11.8 µM (active) | – | – | inactive | inactive | – | inactive | – | 29.6 µM (active) | 23.5 µM (active) | – | – | 16.6 µM (active) | 15.3 µM (active) | 29.6 µM (active) | 23.5 µM (active) | –
CC=CC[C@@H](C)C(=O)[C@H]1C(=O)N[C@@H](C(C)C)C(=O)N(C)CC(=O)N(C)[C@@H](CC(C)C)C(=O)N[C@@H](C(C)C)C(=O)N(C)[C@@H](CC(C)C)C(=O)N[C@@H](C)C(=O)N[C@H](C)C(=O)N(C)[C@@H](CC(C)C)C(=O)N(C)[C@@H](CC(C)C)C(=O)N(C)[C@@H](C(C)C)C(=O)N1C | inactive | 18.7 µM (active) | – | – | inactive | 18.7 µM (active) | – | – | inactive | inactive | inactive | inactive | 30.4 µM (active) | – | 24.3 µM (active) | inactive | – | inactive
Cc1ccc(Nc2cc(-c3cccc(N4C(=O)c5ccccc5C4=O)c3)ncn2)cc1NS(C)(=O)=O | inactive | inactive | – | – | – | 33.2 µM (active) | 23.5 µM (active) | – | inactive | – | inactive | inactive | – | – | – | inactive | 18.7 µM (active) | –
Cc1c(NC(=O)c2ccc(C(C)(C)C)cc2)cccc1-c1cn(C)c(=O)c(Nc2ccc(C(=O)N3CCOCC3)cc2)n1 | inactive | – | 18.7 µM (active) | – | 18.7 µM (active) | 18.7 µM (active) | – | – | – | – | inactive | – | – | – | 24.3 µM (active) | inactive | 9.35 µM (active) | –
NC(=O)c1cccc(-c2cc(Nc3ccc(OC(F)(F)F)cc3)ncn2)c1 | inactive | inactive | inactive | inactive | inactive | – | – | – | – | inactive | inactive | inactive | inactive | – | – | inactive | – | –
Nc1ncnc2c1ncn2[C@@H]1O[C@H](CO)C[C@@H]1O | inactive | inactive | – | inactive | – | inactive | inactive | inactive | inactive | inactive | – | inactive | – | – | 24.3 µM (active) | – | – | –
COC(=O)N[C@H](C(=O)N1CCC[C@@H]1c1ncc(-c2ccc(-c3ccc(-c4cnc([C@@H]5CCCN5C(=O)[C@@H](NC(=O)OC)C(C)C)[nH]4)cc3)cc2)[nH]1)C(C)C | inactive | 23.5 µM (active) | – | – | 26.4 µM (active) | 18.7 µM (active) | 26.4 µM (active) | 34.3 µM (active) | – | 33.2 µM (active) | inactive | – | inactive | – | – | – | – | –
